Results as given in PubChem BioAssay AID1546 (The Scripps Research Institute Molecular Screening Center, 2009).
The list shows a part of the results. A number with no mark means an inactive call. No stated cut-off is given here; in the data, active means activation above about 45%; inactive means the rest.

Biological target: Neuropeptide Y receptor type 1 (Homo sapiens) (UniProt P25929)
Test: human Y1 receptor positive modulation or activation – cell-based, confirmation (AID 1546);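 further: cells challenged with NPY at its EC10 plus isoproterenol stimulus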
Conditions: cell-based NPY-Y1 potentiator/agonist assay; at 3.6 µM; stronger effect = higher value

Neuropeptide Y receptor type 1 (Homo sapiens), sequence (P25929 whole entry, looked up): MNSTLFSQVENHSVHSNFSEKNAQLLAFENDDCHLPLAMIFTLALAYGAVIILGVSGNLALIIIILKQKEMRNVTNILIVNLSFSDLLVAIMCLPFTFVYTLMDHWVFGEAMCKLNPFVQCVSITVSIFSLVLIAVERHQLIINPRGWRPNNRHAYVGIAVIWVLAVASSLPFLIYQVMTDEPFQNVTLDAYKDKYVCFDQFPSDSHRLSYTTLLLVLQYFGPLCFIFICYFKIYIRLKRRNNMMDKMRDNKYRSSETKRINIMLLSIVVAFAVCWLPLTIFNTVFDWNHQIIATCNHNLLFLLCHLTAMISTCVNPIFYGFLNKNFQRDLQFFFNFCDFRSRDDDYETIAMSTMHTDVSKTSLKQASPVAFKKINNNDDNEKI

CSC1=NP(=S)(SC)N(C)c2nc3n(c21)CCC3 (configuration not stated)
activation: 13.8%

Cc1nn(Cc2ccccc2Cl)c(Cl)c1C(=O)OC(C(=O)NC(N)=O)C(C)C (configuration not stated)
activation: 43.3%
